The structures appear in SMILES notation. A number with no mark means an inactive call. For some of these results: Measured potencies and affinities stand elsewhere. Active and inactive are the calls of the source. Unless noted, how the calls were made is not given here.

One may read the inhibition as the relative decrease from the control value, in per cent.

Assay [1] can be described thus: antimalarial activity against Dd2 strain (AID 2302;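 active means growth inhibition above 50% at the single 2 µM test dose, taken to imply half-maximal potency below 2 µM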;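 further: 0% = DMSO untreated growth and 100% = chloroquine plus artemisinin killed control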). The conditions noted are these: P. falciparum Dd2 in RBCs, LDH growth readout, 72 h; at 2 µM; hits give high values.
Assay [2] in a line: human hepatoma cell viability loss – ATP luminescence, cytotoxicity control for P. falciparum antimalarial project, primary screen (AID 2303;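 active means inhibition above 50%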;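 further: 0% = DMSO wells and 100% = digitonin-killed cells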). The conditions noted are these: HepG2 viability, 24-48 h, at 10 µM, hits give high values.
For assay [3], the target named is L-lactate dehydrogenase (Plasmodium falciparum (isolate CDC / Honduras)) (UniProt Q27743). Kind of assay: PfLDH activity inhibition – cell lysate, 3D7 strain, counter-screen for P. falciparum growth inhibition project (AID 2304).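 Further: 0% = vehicle and 100% = reference inhibitor.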 Particulars: P. falciparum 3D7 crude extract, LDH APAD/NBT absorbance; at 2 µM; hits give high values. A general note: Counterscreens check selectivity or assay interference.
Sequence of L-lactate dehydrogenase (Plasmodium falciparum (isolate CDC / Honduras)) (Q27743 whole entry, looked up): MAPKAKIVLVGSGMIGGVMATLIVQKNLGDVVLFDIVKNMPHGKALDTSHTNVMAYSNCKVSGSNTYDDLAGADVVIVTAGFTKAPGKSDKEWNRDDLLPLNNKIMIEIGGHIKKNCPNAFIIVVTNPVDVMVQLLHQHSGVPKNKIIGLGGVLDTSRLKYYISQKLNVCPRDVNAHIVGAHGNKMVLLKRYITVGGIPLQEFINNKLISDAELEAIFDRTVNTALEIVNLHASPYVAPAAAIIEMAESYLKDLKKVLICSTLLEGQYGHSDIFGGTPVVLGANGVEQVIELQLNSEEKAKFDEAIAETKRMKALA

Assay [4] can be described thus: inhibition of 3D7 malaria parasite growth – strain 3D7 (AID 2306).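 Further: 0% = DMSO wells and 100% = chloroquine plus artemisinin control wells.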 The conditions noted are these: P. falciparum 3D7 erythrocytic growth, LDH absorbance, 72 h; at 2 µM; hits give high values.
Assay [5] addresses Calcium-dependent protein kinase 1 (Plasmodium falciparum (isolate 3D7)) (UniProt P62344). Kind of assay: PfCDPK1 kinase inhibitors, biochemical, TCAMS library (AID 1159585; cut-off not given, nearly all actives have IC50 up to about 0.98 µM;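 further: inhibitors leave more ATP so luminescence rises with inhibition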). Particulars: recombinant PfCDPK1, Kinase-Glo ATP depletion luminescence. On the technique in general: Kinase-Glo measures the ATP left after a reaction by luminescence.
In assay [6] the target is Plasmodium falciparum protein kinase 6 (PK6, PF3D7_1337100) (UniProt Q8IDW1). Kind of assay: PfPK6 kinase inhibitors, biochemical, TCAMS library (AID 1159586). The conditions noted are these: recombinant PfPK6, Kinase-Glo ATP depletion luminescence.
Sequence of Plasmodium falciparum protein kinase 6 (PK6, PF3D7_1337100) (Q8IDW1 1-305): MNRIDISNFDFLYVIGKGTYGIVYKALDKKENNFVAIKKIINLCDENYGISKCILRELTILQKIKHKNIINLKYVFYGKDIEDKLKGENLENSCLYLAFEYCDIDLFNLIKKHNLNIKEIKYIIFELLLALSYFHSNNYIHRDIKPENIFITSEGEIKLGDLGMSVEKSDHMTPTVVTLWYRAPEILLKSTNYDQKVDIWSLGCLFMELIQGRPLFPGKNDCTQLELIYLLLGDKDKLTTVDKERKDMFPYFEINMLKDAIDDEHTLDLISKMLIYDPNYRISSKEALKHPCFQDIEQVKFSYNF
The target in assay [7] is Protein kinase 7 (PK7), Plasmodium falciparum 3D7 (PF3D7_0213400) (UniProt Q7YTF7). Kind of assay: inhibition of Plasmodium PK7 catalytic activity – biochemical, TCAMS antimalarial set, Kinase-Glo luminescence (AID 1159587). The conditions noted are these: recombinant PfPK7, Kinase-Glo ATP depletion luminescence.
Sequence of Protein kinase 7 (PK7), Plasmodium falciparum 3D7 (PF3D7_0213400) (Q7YTF7 1-343): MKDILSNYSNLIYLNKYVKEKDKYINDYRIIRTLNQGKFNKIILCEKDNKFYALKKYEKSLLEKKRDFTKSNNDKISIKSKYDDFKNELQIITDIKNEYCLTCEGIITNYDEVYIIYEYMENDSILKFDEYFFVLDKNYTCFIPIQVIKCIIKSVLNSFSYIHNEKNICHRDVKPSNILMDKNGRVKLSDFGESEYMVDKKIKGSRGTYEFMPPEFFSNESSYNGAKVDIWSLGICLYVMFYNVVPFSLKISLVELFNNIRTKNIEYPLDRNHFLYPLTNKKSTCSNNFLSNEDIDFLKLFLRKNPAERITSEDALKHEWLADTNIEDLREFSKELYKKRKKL
Assay [8] concerns the target Calcium-dependent protein kinase 4 (Plasmodium falciparum (isolate 3D7)) (UniProt Q8IBS5). Kind of assay: PfCDPK4 kinase inhibitors, biochemical, TCAMS library (AID 1159588; cut-off not given, nearly all actives have IC50 up to about 0.91 µM). Particulars: recombinant PfCDPK4, Kinase-Glo ATP depletion luminescence.

Sequence of Calcium-dependent protein kinase 4 (Plasmodium falciparum (isolate 3D7)) (Q8IBS5 whole entry, looked up): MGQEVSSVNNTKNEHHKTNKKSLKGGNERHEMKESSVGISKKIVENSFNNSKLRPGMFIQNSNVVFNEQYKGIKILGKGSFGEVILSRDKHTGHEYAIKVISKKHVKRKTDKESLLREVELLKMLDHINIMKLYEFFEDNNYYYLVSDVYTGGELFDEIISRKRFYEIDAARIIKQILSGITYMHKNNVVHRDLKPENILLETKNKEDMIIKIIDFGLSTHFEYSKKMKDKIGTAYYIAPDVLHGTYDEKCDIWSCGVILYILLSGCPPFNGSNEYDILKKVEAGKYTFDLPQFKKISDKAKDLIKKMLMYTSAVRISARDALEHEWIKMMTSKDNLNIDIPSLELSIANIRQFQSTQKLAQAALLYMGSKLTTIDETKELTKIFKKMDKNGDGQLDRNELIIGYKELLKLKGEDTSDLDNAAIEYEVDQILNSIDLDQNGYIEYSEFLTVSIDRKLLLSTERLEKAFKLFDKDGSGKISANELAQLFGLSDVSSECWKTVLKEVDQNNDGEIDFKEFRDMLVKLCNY
Sequence of Calcium-dependent protein kinase 1 (Plasmodium falciparum (isolate 3D7)) (P62344 whole entry, looked up): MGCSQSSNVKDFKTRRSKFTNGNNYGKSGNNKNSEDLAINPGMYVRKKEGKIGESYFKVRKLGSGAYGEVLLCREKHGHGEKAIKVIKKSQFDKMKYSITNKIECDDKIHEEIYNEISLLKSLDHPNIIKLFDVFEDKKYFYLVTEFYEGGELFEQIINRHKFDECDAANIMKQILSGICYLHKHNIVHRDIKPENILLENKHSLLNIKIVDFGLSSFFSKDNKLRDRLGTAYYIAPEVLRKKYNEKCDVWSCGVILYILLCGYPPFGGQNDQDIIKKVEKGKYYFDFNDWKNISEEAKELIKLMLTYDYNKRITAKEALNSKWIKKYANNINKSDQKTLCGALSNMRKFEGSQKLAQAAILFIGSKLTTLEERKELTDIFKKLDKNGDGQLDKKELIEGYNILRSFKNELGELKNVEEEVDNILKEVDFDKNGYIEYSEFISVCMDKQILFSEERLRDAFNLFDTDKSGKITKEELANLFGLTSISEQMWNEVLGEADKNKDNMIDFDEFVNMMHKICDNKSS

On to `COc1c(C2CCN(CCCCNC(=O)c3ccc(-c4ccc(C#N)cc4)c(O)c3)CC2)ccc2c1CCCC2`, for which the growth inhibition in assay [1] was 78% (active); in assay [4], 100% (active). The figures for the inhibition in assay [2] and in assay [3] were 35% and -2%, respectively. The outcome in assay [5], in assay [6], in assay [7] and in assay [8] was inactive.
Regarding `CN1CCN(c2cc3c(cc2Cl)CCN3C(=O)Nc2ccc(NC(=O)c3ccc(C(F)(F)F)cc3)cc2)CC1`, the growth inhibition was 99% (active) in assay [1] and 100% (active) in assay [4]. Besides, the inhibition in assay [2] was 98% (active); in assay [3] it was -4%. Also, the outcome in assay [5], in assay [6], in assay [7] and in assay [8] was inactive.
Turning to `CN1CCCN(Cc2ccc(-c3cccc(NC(=O)c4cccc(F)c4)c3)cc2)CC1`, the growth inhibition in assay [1] is 12%; in assay [4], 91% (active). Moreover, the inhibition is 28% in assay [2] and -3% in assay [3]. Further, the result in assay [5], in assay [6], in assay [7] and in assay [8] was inactive.
For `Cc1ccc(Nc2nccc(NCC(O)c3ccc(C(F)(F)F)cc3)n2)cc1` (stereo not given), the growth inhibition in assay [1] and in assay [4] was 100% (active) each time. For the same molecule, the inhibition is 53% (active) in assay [2] and -7% in assay [3]. Besides, the outcome in assay [5], in assay [6], in assay [7] and in assay [8] was inactive.
Turning to `C[C@@H]1CN(c2cnn(C/C=C/c3ccc(NC(=O)c4ccc5nonc5c4)cc3)c(=O)c2Cl)C[C@H](C)N1`, the values for the growth inhibition in assay [1] and in assay [4] were 35% and 94% (active), respectively. In addition, the inhibition in assay [2] was 71% (active); in assay [3] it was -3%. Also, the result in assay [5], in assay [6], in assay [7] and in assay [8] was inactive.
Take `CS(=O)(=O)N(c1ccc(F)cc1)c1cc(C(=O)N[C@@H](Cc2ccccc2)[C@H](O)CNCc2cccc(C(F)(F)F)c2)cc(N2CCCC2=O)c1`: the growth inhibition in assay [1] was 65% (active); in assay [4] it was 91% (active). The inhibition in assay [2] was -4%; in assay [3], -1%. For the same molecule, the outcome in assay [5], in assay [6], in assay [7] and in assay [8] was inactive.
As for `O=C(N[C@H]1CCN(Cc2ccc(OCCCN3CCCCC3)cc2)C1)c1ccc(Cl)c(Cl)c1`, the growth inhibition is 36% in assay [1] and 102% (active) in assay [4]. The inhibition was 27% in assay [2] and 0% in assay [3]. Moreover, the outcome in assay [5], in assay [6], in assay [7] and in assay [8] was inactive.
Take `Cc1[nH]c(C)c(-c2ccc(Oc3ccc(F)cc3)cc2)c(=O)c1Cl`: the growth inhibition was 98% (active) in assay [1] and 99% (active) in assay [4]. Besides, the figures for the inhibition in assay [2] and in assay [3] were 14% and 4%, respectively. Moreover, the outcome in assay [5], in assay [6], in assay [7] and in assay [8] was inactive.
For `COc1ccc2c(c1)CC(C)(C)NC2CCCCCCCCC1NC(C)(C)Cc2cc(OC)ccc21` (stereo not given), the growth inhibition in assay [1] was 62% (active); in assay [4], 98% (active). For the same molecule, the inhibition in assay [2] was 42%; in assay [3], 0%. Also, the result in assay [5], in assay [6], in assay [7] and in assay [8] was inactive.
`O=C(CCc1cnc[nH]1)Nc1cccc(-c2cccc(-c3nc4ccc(C(F)(F)F)cc4[nH]3)c2)c1`: the growth inhibition in assay [1] was 99% (active); in assay [4], 101% (active). Moreover, the inhibition was 17% in assay [2] and 7% in assay [3]. In addition, the outcome in assay [5], in assay [6], in assay [7] and in assay [8] was inactive.
On to `CCOC(=O)N1CCN(CCCNc2c3ccc(Cl)cc3nc3ccc(OC)cc23)CC1`, for which the figures for the growth inhibition in assay [1] and in assay [4] were 100% (active) and 101% (active), respectively. In addition, the inhibition in assay [2] is 52% (active); in assay [3], 3%. Also, the outcome in assay [5], in assay [6], in assay [7] and in assay [8] was inactive.
In the case of `Cc1nn(-c2ccccc2)c2nc(-c3ccccc3)cc(C(=O)N3CCOCC3)c12`, the growth inhibition in assay [1] is 67% (active); in assay [4], 93% (active). The inhibition in assay [2] and in assay [3] was 6% throughout. Further, the result in assay [5], in assay [6], in assay [7] and in assay [8] was inactive.
On to `Cc1noc(-c2ccc(N3CCC(C(=O)N4CCN(C(C)C)CC4)CC3)cc2)n1`, for which the results for the growth inhibition in assay [1] and in assay [4] were -2% and 95% (active), respectively. The figures for the inhibition in assay [2] and in assay [3] were -12% and -5%, respectively. Besides, the outcome in assay [5], in assay [6], in assay [7] and in assay [8] was inactive.
In the case of `Oc1ccc(CCCNc2nc(NCc3cccc4ccccc34)nc(N3CCCNCC3)n2)cc1`, the growth inhibition was 62% (active) in assay [1] and 96% (active) in assay [4]. The inhibition in assay [2] is 98% (active); in assay [3], -2%. Also, the outcome in assay [5], in assay [6], in assay [7] and in assay [8] was inactive.
On to `COc1ccc2ncc(F)c(CCN3CC[C@@H](CNCc4ccc5c(c4C)OCCO5)C3)c2n1`, for which the growth inhibition in assay [1] was 11%; in assay [4], 94% (active). In addition, the inhibition in assay [2] is 17%; in assay [3], 1%. In addition, the outcome in assay [5], in assay [6], in assay [7] and in assay [8] was inactive.
Consider `CCn1cc(C(=O)O)c(=O)c2cc(F)c(N3CCN(S(=O)(=O)c4ccc(N)cc4)CC3)cc21`, for which the growth inhibition in assay [1] is 79% (active); in assay [4] it was 90% (active). Moreover, the inhibition in assay [2] is -2%; in assay [3], 4%. Further, the outcome in assay [5], in assay [6], in assay [7] and in assay [8] was inactive.
With `Cn1cncc1C(=O)Nc1cccc(-c2ccc(-c3nc4ccc(F)cc4[nH]3)cc2)c1`, the growth inhibition in assay [1] was 31%; in assay [4] it was 101% (active). Further, the inhibition was -1% in assay [2] and -2% in assay [3]. The result in assay [5], in assay [6], in assay [7] and in assay [8] was inactive.
As to `Cc1ccc(CNC(=O)[C@H](CC(C)C)Nc2cc(C)nc(NCC3CCCCC3)n2)cc1`, the growth inhibition in assay [1] is 44%; in assay [4], 96% (active). For the same molecule, the inhibition in assay [2] is 6%; in assay [3], -2%. Moreover, the result in assay [5], in assay [6], in assay [7] and in assay [8] was inactive.
For the molecule `CC(=O)Oc1c(C2C=CCCC2)c(OC(C)=O)c2ccccc2c1OC(C)=O` (stereo not given), the growth inhibition in assay [1] was 79% (active); in assay [4], 95% (active). Also, the inhibition is 10% in assay [2] and 7% in assay [3]. For the same molecule, the outcome in assay [5], in assay [6], in assay [7] and in assay [8] was inactive.
As for `COc1ccc(-c2ccc(NC(=O)c3ccc(Cl)cc3)cc2)cc1CN1CCN(C)CC1`, the values for the growth inhibition in assay [1] and in assay [4] were 23% and 86% (active), respectively. In addition, the inhibition was 36% in assay [2] and 7% in assay [3]. Moreover, the outcome in assay [5], in assay [6], in assay [7] and in assay [8] was inactive.

For the origin of these results see PubChem BioAssay.
